# Autophagy mod – autophagy modulators in MEF cells, primary screen, imaging, high-content, MEF GFP-LC3; AID 463193, 2010; 0.98% of 190,000 active; MEF GFP-LC3 puncta imaging; test concentration mostly 10 µM; calls only at 10 µM (by protocol);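 active = percentage of spot-positive cells more than 3 SD above its plate mean, without a fluorescence outlier flag or 80% toxicity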;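 note: spot-positive cell cutoff set from DMSO-treated cells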
# Insulin prom up – insulin promoter activators in MIN6 cells, imaging, high-content screening, mouse beta cells; MIN6 insulin promoter-GFP reporter; active compounds read high; z-score at 5 µM; 0.3% of 190,000 active;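 active = z-score above 3 at 5 µM with at least 500 cells counted in the well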
# HCT116 PTEN-null – growth suppression of PTEN-null HCT116, primary screen, cell-based, CellTiter-Glo; viability, % at 10 µM; HCT116 PTEN-null viability, 60 h; active compounds read low; 1.2% of 140,000 active; AID 827, 2007;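 active = viability at or below a set limit, 4 SD under the median of all tested compounds, cut at about 3.7% in these data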;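 note: PTEN knockout HCT116 line with beta catenin targeted HCT116 as companion control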
# HCT116 bCat-KO – primary screen for growth suppressors in beta-catenin knockout HCT116 cells (colon tumor, human) | HCT116 beta-catenin knockout viability, CellTiter-Glo, 60 h; active compounds read low | viability, % at 10 µM | 1.5% of 140,000 active | AID 818, 2007;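 active = viability at or under a set limit, the compound median less 4 SD, cut at about 6% in these data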;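 note: 0% = Hyamine 1622 control at 20 µM and 100% = untreated cell control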
# L major viab – Leishmania major promastigote growth inhibition, primary screen | Leishmania major promastigotes, resazurin fluorescence viability | inhibition, % at 10 µM | 9% of 200,000 active; in the data active = inhibition above about 50%;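 note: promastigotes grown with compound for 44 hours at 28 °C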
# Insulin prom inh – inhibitors of insulin promoter-driven GFP, primary screen, imaging, TRM-6 cells (human fetal islet line), eGFP reporter, cell count; 0.9% of 130,000 active; reporter expression induced with tamoxifen; inhibition, % at 2 µM;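 active = inhibition above the mean plus 3 SD, with well images judged a real hit on visual review, cut at about 60% in these data, passing the limit was not always enough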
# * = called active by the depositor; i = inactive; ? = inconclusive; nt = no result given; + = active, no number; ! = not active in a repeat. Shown are actives, neighbours in structure and some others; about 9.6% of the full set was active somewhere.
SMILES,Autophagy mod,Insulin prom up,HCT116 PTEN-null,HCT116 bCat-KO,L major viab,Insulin prom inh
c1ccc2c(N3CCCCC3)nc(N3CCCC3)nc2c1,i,-0.89,42.5,46.8,99.2*,8.3
CN(C)CCNC(=O)/C(=C/c1ccc(-c2ccc(Cl)cc2)o1)NC(=O)c1ccccc1,i,-0.75,0.8*,0.9*,100.2*,-85.7
O=C(Cn1c(=O)c2c(ncn2Cc2ccccc2)n(Cc2ccccc2)c1=O)NC1CC1,i,-0.07,98.0,97.5,-4.3,-15.2
Cc1cc(C)c(C)c(N=Nc2nc3ccccc3n2C)c1C,i,0.12,51.7,46.5,36.8,0.0
CCN(CC)S(=O)(=O)c1ccc(/C=C/C(=O)Nc2c(C)n(C)n(-c3ccccc3)c2=O)cc1,i,-1.32,nt,nt,-14.0,nt
COC(=O)c1cc(=O)n(CCc2ccc(OC)cc2)c(=Nc2ccc(F)c(Cl)c2)s1,i,-0.28,6.7,6.5,99.8*,nt
CCSc1nc(N)c2c(C)c(C)sc2n1,i,nt,102.0,107.5,2.1,77.8*
CCOC(=O)C1CCN(C/C=C/c2ccccc2OC)CC1,i,0.63,85.5,69.6,77.7*,-16.7
COc1ccccc1/C=N/NC(=O)CNC(=O)c1ccc(S(=O)(=O)N2CCCC2)cc1,i,-0.08,nt,nt,36.5,-55.6
C/C(=N/NS(=O)(=O)c1ccc(Cl)cc1)c1cccc(NC(=O)c2ccc(Cl)cc2Cl)c1,i,nt,91.8,94.0,96.9*,0.0
O=C(COc1ccc2c(c1)CCC2)N1CCN(c2cccc(C(F)(F)F)c2)CC1,i,-0.07,93.5,86.5,64.6*,18.5
OCCN(CCO)CC(O)COc1ccc(Br)cc1 (stereo unspecified),nt,-0.08,nt,nt,nt,nt
Cc1ccc(C(=O)Cn2cnc3ccccc3c2=O)cc1,i,0.25,95.6,93.8,-5.2,-100.0
COc1cccc(N(C(=O)CCl)C(C(=O)NCCc2ccccc2)c2cccs2)c1 (stereo unspecified),i,nt,1.2*,2.4*,100.2*,-163.2
CC12COC3(C(=O)Nc4ccc(F)cc4)CC1CCC32C (stereo unspecified),i,nt,95.2,89.2,-8.0,nt
CNCCCOc1ccc(C(C)(C)c2ccccc2)cc1,i,0.6,54.4,36.7,99.9*,nt
O=C(/C=C\c1ccccc1[N+](=O)[O-])Nc1ccccc1,i,0.14,nt,nt,-5.2,nt
C/C=C/c1ccc(OCCOc2ccc(C=O)cc2)c(OC)c1,i,-0.07,95.1,102.2,81.7*,-34.5
COc1ccc(CNC(=O)C(CCSC)NS(=O)(=O)c2ccccc2F)cc1 (stereo unspecified),i,-0.39,nt,nt,1.4,nt
O=C(OCC1OC2OC3(CCCCC3)OC2C2OC3(CCCCC3)OC12)c1ccccc1 (stereo unspecified),i,nt,85.7,91.5,-1.1,-25.0
C/C(=N\NC(=O)C(c1ccccc1)c1ccccc1)c1ccccn1,+,-1.38,5.1,4.3*,99.7*,-75.0
C=CCNCCCCOc1ccccc1-c1ccccc1,i,0.02,67.3,74.6,98.0*,-23.1
NC(=S)Nc1cccc2cccnc12,i,-0.22,65.9,50.3,89.3*,3.2
COCCOC(=O)C1=C(C)NC2=C(C(=O)CC(C)(C)C2)C1c1cccnc1 (stereo unspecified),i,-0.01,107.9,104.3,63.7*,3.0
COc1ccc(C(=O)C2CCCN(C(=O)COc3ccc(C(C)=O)cc3)C2)cc1F (stereo unspecified),i,-0.59,nt,nt,6.8,nt
SMILES,Autophagy mod,Insulin prom up,HCT116 PTEN-null,HCT116 bCat-KO,L major viab,Insulin prom inh
CC(C)n1c(-c2ccc(N(C)C)cc2)nc2ccccc21,i,-2.14,73.9,72.0,50.4*,-19.4
Cc1ccccc1NC(=S)NC1CCN(Cc2ccccc2)CC1,i,-0.38,62.0,60.9,93.6*,-13.3
Cc1nn2c(-c3cccc(NC(=O)c4ccco4)c3)nnc2c2ccccc12,i,0.83,86.3,75.3,100.6*,-262.8
O=C(COC(=O)c1c2c(nc3ccccc13)/C(=C/c1ccco1)CC2)NC1CCCC1,i,0.62,89.0,75.9,89.1*,-48.6
Cc1ccc2c(CC(=O)NNC(=O)c3ccccc3)coc2c1,i,0.62,106.5,98.0,54.9*,-8.1
Cc1ccc(OCc2nc(C#N)c(NCCCn3ccnc3)o2)cc1,i,-1.93,91.0,91.0,-3.3,nt
C=CCOc1ccc(C2NC(=S)NC(c3ccccc3)=C2C(C)=O)cc1OC (stereo unspecified),i,-0.33,nt,nt,7.9,-90.5
CCOC(=O)c1c(N)sc2c(OCC)c(Br)ccc12,i,nt,53.1,67.4,10.7,16.7
O=C(CCC1CCCC1)N1CCN(C(=O)C2CC2)CC1,i,nt,96.1,96.8,-3.3,-25.0
O=C(CCc1nnc(CCCc2ccccc2)o1)NCCc1ccco1,i,nt,nt,nt,-1.4,47.8
Cc1ccc(C2(c3ccc(C)cc3)CC2C(=O)Nc2ccc([N+](=O)[O-])cc2O)cc1 (stereo unspecified),i,-0.36,3.3*,2.3*,100.1*,nt
CCc1ccc(Nc2cc(=O)n(C3CCCCC3)c(=O)[nH]2)cc1,i,-1.24,98.5,72.3,5.2,37.5
O=C(N/N=C/c1sc2ccccc2c1O)c1cccc2ccccc12,i,-0.39,4.3,4.1*,86.4*,-2.9
CCOc1cccc(C2C(C#N)=C(N)Oc3cc(C)oc(=O)c32)c1OCC (stereo unspecified),i,0.37,100.3,96.0,8.7,81.8*
C/C(CCC(C)C)=N\Nc1cc(C)c2ccccc2n1,i,0.08,nt,nt,67.2*,nt
Cc1ncc(CO)c(/C=N/NC(=S)Nc2ccc(Cl)c(Cl)c2)c1O,i,-1.05,nt,nt,72.6*,nt
CCCCN(C)S(=O)(=O)c1ccc(C(=O)Nc2nnc(-c3ccco3)o2)cc1,i,nt,nt,nt,96.2*,18.2
N#C/C(=C\c1cn(Cc2ccccc2F)c2ccccc12)C(=O)NCc1ccco1,i,-0.06,100.7,98.3,38.8,-6.7
O=C(N/N=C/c1cc(Br)ccc1O)c1cccc(N2CCCC2=O)c1,i,?,8.7,7.1,99.6*,-9.4
CCCOC(=O)CCCN1C(=O)/C(=C2\SC(=S)N(CCCC(=O)OCCC)C2=O)SC1=S,nt,-0.15,nt,nt,nt,nt
O=C(C1COc2ccccc2O1)N1CCN(c2ccccc2)CC1 (stereo unspecified),i,0.39,94.2,99.2,0.4,-11.5
O=C(Cn1c2ccccc2c(=O)c2ccccc21)N/N=C/c1ccc(N2CCCC2)c([N+](=O)[O-])c1,i,0.29,7.2,2.7*,-4.3,9.7
COC(=O)c1ccc(-n2c(C)cc(-c3csc(NC(=O)c4ccc(S(=O)(=O)N(C)C)cc4)n3)c2C)cc1,i,nt,95.5,95.5,56.9*,17.9
N/C(Cc1ccc(Cl)cc1)=N\OC(=O)c1cccc2ccccc12,i,0.96,41.3,38.7,99.0*,-56.8
